In the supplement of paper PMC4466140:

target: AgAbp1; assay: SPOT peptide array binding signal intensity (averaged, normalized) (arbitrary units (background-subtracted, floor 0; scale differs between SH3 domains)); higher = stronger binding of the SH3 domain to the peptide
Procedure, shortened: (§1)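 GST-fused SH3 domains from four yeast species were expressed in E. coli BL21(DE3), purified on glutathione Sepharose and incubated at 10 μg/ml overnight at 4°C in TBS-based blocking buffer on cellulose membranes carrying synthetic 15-mer peptides, with cysteines replaced by serines. Bound protein was detected with anti-GST antibody, an HRP anti-mouse secondary and luminol, then imaged and quantified with Genespotter. Binding signal is the normalized, background-subtracted spot intensity averaged over replicates, in arbitrary units that differ between domains.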

Binder | SPOT peptide array binding signal intensity
QLLNPNRRAPRRPLS | 104
GATNNAPTLPKRKNP | 94.5

target: AgBbc1; assay: as above
Procedure, shortened: as §1

Binder | SPOT peptide array binding signal intensity
QLLNPNRRAPRRPLS | 451
GATNNAPTLPKRKNP | 80.5

target: AgBem1-D1; assay: as above
Procedure, shortened: as §1

Binder | SPOT peptide array binding signal intensity
QLLNPNRRAPRRPLS | 328
GATNNAPTLPKRKNP | 15

target: AgBzz1-D1; assay: as above
Procedure, shortened: as §1

Binder | SPOT peptide array binding signal intensity
QLLNPNRRAPRRPLS | 59
GATNNAPTLPKRKNP | 60.2

target: AgBzz1-D2; assay: as above
Procedure, shortened: as §1

Binder | SPOT peptide array binding signal intensity
QLLNPNRRAPRRPLS | 45
GATNNAPTLPKRKNP | 21

target: AgCyk3; assay: as above
Procedure, shortened: as §1

Binder | SPOT peptide array binding signal intensity
QLLNPNRRAPRRPLS | 2
GATNNAPTLPKRKNP | ≤ 0

target: AgFus1; assay: as above
Procedure, shortened: as §1

Binder | SPOT peptide array binding signal intensity
QLLNPNRRAPRRPLS | 158
GATNNAPTLPKRKNP | 15.5

target: AgHof1; assay: as above
Procedure, shortened: as §1

Binder | SPOT peptide array binding signal intensity
QLLNPNRRAPRRPLS | 89.8
GATNNAPTLPKRKNP | 32.9

target: AgHse1; assay: as above
Procedure, shortened: as §1

Binder | SPOT peptide array binding signal intensity
QLLNPNRRAPRRPLS | 144
GATNNAPTLPKRKNP | ≤ 0

target: AgLsb1; assay: as above
Procedure, shortened: as §1

Binder | SPOT peptide array binding signal intensity
QLLNPNRRAPRRPLS | 9.25
GATNNAPTLPKRKNP | 11.4

target: AgLsb4; assay: as above
Procedure, shortened: as §1

Binder | SPOT peptide array binding signal intensity
QLLNPNRRAPRRPLS | 25
GATNNAPTLPKRKNP | 2730

target: AgMyo5; assay: as above
Procedure, shortened: as §1

Binder | SPOT peptide array binding signal intensity
QLLNPNRRAPRRPLS | 60.5
GATNNAPTLPKRKNP | ≤ 0

target: AgNbp2; assay: as above
Procedure, shortened: as §1

Binder | SPOT peptide array binding signal intensity
QLLNPNRRAPRRPLS | 4130
GATNNAPTLPKRKNP | 7.25

target: AgRvs167; assay: as above
Procedure, shortened: as §1

Binder | SPOT peptide array binding signal intensity
QLLNPNRRAPRRPLS | 2.83
GATNNAPTLPKRKNP | 47.3

target: AgSho1; assay: as above
Procedure, shortened: as §1

Binder | SPOT peptide array binding signal intensity
QLLNPNRRAPRRPLS | 7
GATNNAPTLPKRKNP | 3.75

target: AgSla1-D1-D2; assay: as above
Procedure, shortened: as §1

Binder | SPOT peptide array binding signal intensity
QLLNPNRRAPRRPLS | 33
GATNNAPTLPKRKNP | 7

target: AgSla1-D3; assay: as above
Procedure, shortened: as §1

Binder | SPOT peptide array binding signal intensity
QLLNPNRRAPRRPLS | 4
GATNNAPTLPKRKNP | 0.75

target: CaAbp1-D1; assay: as above
Procedure, shortened: as §1

Binder | SPOT peptide array binding signal intensity
QLLNPNRRAPRRPLS | 608
GATNNAPTLPKRKNP | 131

target: CaAbp1-D2; assay: as above
Procedure, shortened: as §1

Binder | SPOT peptide array binding signal intensity
QLLNPNRRAPRRPLS | 495
GATNNAPTLPKRKNP | 155

target: CaBbc1; assay: as above
Procedure, shortened: as §1

Binder | SPOT peptide array binding signal intensity
QLLNPNRRAPRRPLS | 1450
GATNNAPTLPKRKNP | 532

target: CaBem1-D1; assay: as above
Procedure, shortened: as §1

Binder | SPOT peptide array binding signal intensity
QLLNPNRRAPRRPLS | 122
GATNNAPTLPKRKNP | 6

target: CaBzz1-D1; assay: as above
Procedure, shortened: as §1

Binder | SPOT peptide array binding signal intensity
QLLNPNRRAPRRPLS | 220
GATNNAPTLPKRKNP | 232

target: CaBzz1-D2; assay: as above
Procedure, shortened: as §1

Binder | SPOT peptide array binding signal intensity
QLLNPNRRAPRRPLS | 135
GATNNAPTLPKRKNP | ≤ 0

target: CaCyk3; assay: as above
Procedure, shortened: as §1

Binder | SPOT peptide array binding signal intensity
QLLNPNRRAPRRPLS | 161
GATNNAPTLPKRKNP | 2.75

target: CaFus1; assay: as above
Procedure, shortened: as §1

Binder | SPOT peptide array binding signal intensity
QLLNPNRRAPRRPLS | 270
GATNNAPTLPKRKNP | ≤ 0

target: CaHof1; assay: as above
Procedure, shortened: as §1

Binder | SPOT peptide array binding signal intensity
QLLNPNRRAPRRPLS | 0.25
GATNNAPTLPKRKNP | 1.25

target: CaHse1; assay: as above
Procedure, shortened: as §1

Binder | SPOT peptide array binding signal intensity
QLLNPNRRAPRRPLS | 13.5
GATNNAPTLPKRKNP | 2.25

target: CaLsb1; assay: as above
Procedure, shortened: as §1

Binder | SPOT peptide array binding signal intensity
QLLNPNRRAPRRPLS | 0.25
GATNNAPTLPKRKNP | 0.5

target: CaLsb4; assay: as above
Procedure, shortened: as §1

Binder | SPOT peptide array binding signal intensity
QLLNPNRRAPRRPLS | 95.5
GATNNAPTLPKRKNP | 4150

target: CaMyo5; assay: as above
Procedure, shortened: as §1

Binder | SPOT peptide array binding signal intensity
QLLNPNRRAPRRPLS | 6.75
GATNNAPTLPKRKNP | 3

target: CaNbp2; assay: as above
Procedure, shortened: as §1

Binder | SPOT peptide array binding signal intensity
QLLNPNRRAPRRPLS | 2950

target: CaRvs167; assay: as above
Procedure, shortened: as §1

Binder | SPOT peptide array binding signal intensity
QLLNPNRRAPRRPLS | 28.8

target: CaRvs167-3; assay: as above
Procedure, shortened: as §1

Binder | SPOT peptide array binding signal intensity
QLLNPNRRAPRRPLS | 5.25

target: CaSho1; assay: as above
Procedure, shortened: as §1

Binder | SPOT peptide array binding signal intensity
QLLNPNRRAPRRPLS | 72

target: CaSla1-D1-D2; assay: as above
Procedure, shortened: as §1

Binder | SPOT peptide array binding signal intensity
QLLNPNRRAPRRPLS | 1270

target: CaSla1-D3; assay: as above
Procedure, shortened: as §1

Binder | SPOT peptide array binding signal intensity
QLLNPNRRAPRRPLS | 0.25

target: ScAbp1; assay: as above
Procedure, shortened: as §1

Binder | SPOT peptide array binding signal intensity
QLLNPNRRAPRRPLS | 73

target: ScBbc1; assay: as above
Procedure, shortened: as §1

Binder | SPOT peptide array binding signal intensity
QLLNPNRRAPRRPLS | 271

target: ScBem1-D1; assay: as above
Procedure, shortened: as §1

Binder | SPOT peptide array binding signal intensity
QLLNPNRRAPRRPLS | 45

target: ScBzz1-D1; assay: as above
Procedure, shortened: as §1

Binder | SPOT peptide array binding signal intensity
QLLNPNRRAPRRPLS | 56

target: ScBzz1-D2; assay: as above
Procedure, shortened: as §1

Binder | SPOT peptide array binding signal intensity
QLLNPNRRAPRRPLS | 30.5

target: ScCyk3; assay: as above
Procedure, shortened: as §1

Binder | SPOT peptide array binding signal intensity
QLLNPNRRAPRRPLS | 65

target: ScFus1; assay: as above
Procedure, shortened: as §1

Binder | SPOT peptide array binding signal intensity
QLLNPNRRAPRRPLS | 104

target: ScHof1; assay: as above
Procedure, shortened: as §1

Binder | SPOT peptide array binding signal intensity
QLLNPNRRAPRRPLS | ≤ 0

target: ScHse1; assay: as above
Procedure, shortened: as §1

Binder | SPOT peptide array binding signal intensity
QLLNPNRRAPRRPLS | 779

target: ScLsb1; assay: as above
Procedure, shortened: as §1

Binder | SPOT peptide array binding signal intensity
QLLNPNRRAPRRPLS | 37.2

target: ScLsb2; assay: as above
Procedure, shortened: as §1

Binder | SPOT peptide array binding signal intensity
QLLNPNRRAPRRPLS | 370

target: ScLsb3; assay: as above
Procedure, shortened: as §1

Binder | SPOT peptide array binding signal intensity
QLLNPNRRAPRRPLS | 808

target: ScLsb4; assay: as above
Procedure, shortened: as §1

Binder | SPOT peptide array binding signal intensity
QLLNPNRRAPRRPLS | 31

target: ScMyo3; assay: as above
Procedure, shortened: as §1

Binder | SPOT peptide array binding signal intensity
QLLNPNRRAPRRPLS | 70.5

target: ScMyo5; assay: as above
Procedure, shortened: as §1

Binder | SPOT peptide array binding signal intensity
QLLNPNRRAPRRPLS | 122

target: ScNbp2; assay: as above
Procedure, shortened: as §1

Binder | SPOT peptide array binding signal intensity
QLLNPNRRAPRRPLS | 6040

target: ScPex13; assay: as above
Procedure, shortened: as §1

Binder | SPOT peptide array binding signal intensity
QLLNPNRRAPRRPLS | 50.5

target: ScRvs167; assay: as above
Procedure, shortened: as §1

Binder | SPOT peptide array binding signal intensity
QLLNPNRRAPRRPLS | 93.5

target: ScSho1; assay: as above
Procedure, shortened: as §1

Binder | SPOT peptide array binding signal intensity
QLLNPNRRAPRRPLS | 271

target: ScSla1-D1-D2; assay: as above
Procedure, shortened: as §1

Binder | SPOT peptide array binding signal intensity
QLLNPNRRAPRRPLS | 247

target: ScSla1-D3; assay: as above
Procedure, shortened: as §1

Binder | SPOT peptide array binding signal intensity
QLLNPNRRAPRRPLS | 17.2

target: SpAbp1-D1; assay: as above
Procedure, shortened: as §1

Binder | SPOT peptide array binding signal intensity
QLLNPNRRAPRRPLS | 90

target: SpBbc1; assay: as above
Procedure, shortened: as §1

Binder | SPOT peptide array binding signal intensity
QLLNPNRRAPRRPLS | 66.5

target: SpBzz1-D1; assay: as above
Procedure, shortened: as §1

Binder | SPOT peptide array binding signal intensity
QLLNPNRRAPRRPLS | 370

target: SpBzz1-D2; assay: as above
Procedure, shortened: as §1

Binder | SPOT peptide array binding signal intensity
QLLNPNRRAPRRPLS | 130

target: SpCyk3; assay: as above
Procedure, shortened: as §1

Binder | SPOT peptide array binding signal intensity
QLLNPNRRAPRRPLS | 6

target: SpHof1; assay: as above
Procedure, shortened: as §1

Binder | SPOT peptide array binding signal intensity
QLLNPNRRAPRRPLS | 134

target: SpHof1-2; assay: as above
Procedure, shortened: as §1

Binder | SPOT peptide array binding signal intensity
QLLNPNRRAPRRPLS | 25

target: SpHof1-3; assay: as above
Procedure, shortened: as §1

Binder | SPOT peptide array binding signal intensity
QLLNPNRRAPRRPLS | 148

target: SpHse1; assay: as above
Procedure, shortened: as §1

Binder | SPOT peptide array binding signal intensity
QLLNPNRRAPRRPLS | 178

target: SpLsb1; assay: as above
Procedure, shortened: as §1

Binder | SPOT peptide array binding signal intensity
QLLNPNRRAPRRPLS | 61.5

target: SpLsb4; assay: as above
Procedure, shortened: as §1

Binder | SPOT peptide array binding signal intensity
QLLNPNRRAPRRPLS | 1750

target: SpMyo1; assay: as above
Procedure, shortened: as §1

Binder | SPOT peptide array binding signal intensity
QLLNPNRRAPRRPLS | 390

target: SpNbp2; assay: as above
Procedure, shortened: as §1

Binder | SPOT peptide array binding signal intensity
QLLNPNRRAPRRPLS | 440

target: SpPex13; assay: as above
Procedure, shortened: as §1

Binder | SPOT peptide array binding signal intensity
QLLNPNRRAPRRPLS | 20

target: SpRvs167; assay: as above
Procedure, shortened: as §1

Binder | SPOT peptide array binding signal intensity
QLLNPNRRAPRRPLS | 34

target: SpSla1-D1-D2; assay: as above
Procedure, shortened: as §1

Binder | SPOT peptide array binding signal intensity
QLLNPNRRAPRRPLS | 3

target: SpSla1-D3; assay: as above
Procedure, shortened: as §1

Binder | SPOT peptide array binding signal intensity
QLLNPNRRAPRRPLS | 2
